# According to PubChem BioAssay (Tox21):
# Records with an inconclusive call do not appear. Entries that show only a call come without a potency. The source made the active and inactive calls. Unless noted, calls follow the shape of the dose curve; as a rule, active = well fitted curve in the direction sought with a large enough effect in the repeat runs; inconclusive = weak or mixed curves; inactive = no such curve, though single readings can be large; an effect the other way counts as inactive or inconclusive.
# What was measured:
# [1] = target: Peroxisome proliferator-activated receptor gamma (Homo sapiens) (UniProt P37231); assay: qHTS assay to identify small molecule agonists of the peroxisome proliferator-activated receptor gamma (PPARg) signaling pathway (AID 743094; active = well fitted activation curve with a large enough effect in the signal ratio in the repeat runs, not every such curve was filed as active; the % refers to the signal ratio)
# Sequence of Peroxisome proliferator-activated receptor gamma (Homo sapiens) (P37231 whole entry, looked up): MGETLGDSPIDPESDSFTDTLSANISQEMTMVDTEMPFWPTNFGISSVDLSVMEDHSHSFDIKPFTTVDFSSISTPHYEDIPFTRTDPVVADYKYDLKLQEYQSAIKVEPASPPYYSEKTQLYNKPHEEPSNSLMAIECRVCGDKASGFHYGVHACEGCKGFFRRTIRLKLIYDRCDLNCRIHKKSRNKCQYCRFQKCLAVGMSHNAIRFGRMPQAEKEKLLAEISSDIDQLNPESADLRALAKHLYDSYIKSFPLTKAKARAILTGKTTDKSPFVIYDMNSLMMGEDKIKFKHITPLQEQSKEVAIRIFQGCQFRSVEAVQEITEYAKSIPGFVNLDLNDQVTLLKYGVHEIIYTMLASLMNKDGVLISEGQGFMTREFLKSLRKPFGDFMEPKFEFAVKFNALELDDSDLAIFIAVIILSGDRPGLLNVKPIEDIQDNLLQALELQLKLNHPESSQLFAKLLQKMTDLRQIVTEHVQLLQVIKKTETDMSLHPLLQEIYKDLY
# Procedure, shortened: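 Beta-lactamase FRET fluorescence was the read-out after a 1 h room-temperature substrate step, following 17 h compound treatment at 37C of HEK293H cells expressing a UAS-driven bla reporter responsive to PPARg.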
# [2] = target: Acetylcholinesterase (Homo sapiens) (UniProt P22303); assay: Acetylcholinesterase (AChE) small molecule antagonists: enzyme-based qHTS assay with human liver microsomes (AID 1347399; calls by dose curve; also: nearly all actives have a fitted effect of over 60% in size); settings: Potency: qHTS inhibition; outcome: qHTS inhibition
# Sequence of Acetylcholinesterase (Homo sapiens) (P22303 whole entry, looked up): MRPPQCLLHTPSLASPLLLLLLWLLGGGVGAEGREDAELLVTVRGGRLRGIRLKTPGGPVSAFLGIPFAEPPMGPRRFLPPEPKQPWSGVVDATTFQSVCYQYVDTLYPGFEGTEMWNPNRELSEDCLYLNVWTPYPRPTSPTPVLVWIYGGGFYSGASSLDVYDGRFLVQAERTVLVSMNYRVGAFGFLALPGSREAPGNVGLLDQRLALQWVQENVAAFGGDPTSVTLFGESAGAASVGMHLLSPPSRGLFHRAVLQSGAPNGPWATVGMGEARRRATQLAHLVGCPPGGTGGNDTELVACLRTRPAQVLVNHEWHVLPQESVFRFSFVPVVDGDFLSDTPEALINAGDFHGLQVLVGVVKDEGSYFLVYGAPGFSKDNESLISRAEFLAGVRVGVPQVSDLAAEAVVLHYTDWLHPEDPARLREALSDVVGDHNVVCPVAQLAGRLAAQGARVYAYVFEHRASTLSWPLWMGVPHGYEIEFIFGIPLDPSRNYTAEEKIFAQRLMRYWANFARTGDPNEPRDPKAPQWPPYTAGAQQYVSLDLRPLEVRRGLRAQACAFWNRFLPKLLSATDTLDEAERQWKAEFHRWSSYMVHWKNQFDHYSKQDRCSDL
# Procedure, shortened: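 Recombinant human AChE (50 mU/mL in the enzyme mix) and human liver microsomes (0.25 mg/mL final) were preincubated with compound and NADPH (0.25 mg/mL final) for 30 min at 37 C. Acetylthiocholine/DTNB was then added; thiocholine was read colorimetrically after 10 min at room temperature.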
# [3] = target: Acetylcholinesterase (Homo sapiens) (UniProt P22303); assay: Acetylcholinesterase (AChE) small molecule antagonists: fluorescence cell-based qHTS assay (AID 1347398; calls by dose curve; also: potency is read from the fitted curve at half-maximal effect; nearly all actives have a fitted effect of over 50% in size); settings: Potency: AChE activity; outcome: AChE activity
# Procedure, shortened: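 Endogenous acetylcholinesterase of SH-SY5Y neuroblastoma cells is measured in situ. After overnight attachment and 30 min compound exposure, cells receive acetylthiocholine and Thiolite Green; fluorescence is read after 40 min at room temperature.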
# Aromatase (Homo sapiens) = Aromatase (Homo sapiens) (UniProt P11511); assay: qHTS assay to identify aromatase inhibitors (AID 743083); also: series mostly up to about 70 µM; nearly all actives have a fitted effect of over 55% in size
# Sequence of Aromatase (Homo sapiens) (P11511 whole entry, looked up): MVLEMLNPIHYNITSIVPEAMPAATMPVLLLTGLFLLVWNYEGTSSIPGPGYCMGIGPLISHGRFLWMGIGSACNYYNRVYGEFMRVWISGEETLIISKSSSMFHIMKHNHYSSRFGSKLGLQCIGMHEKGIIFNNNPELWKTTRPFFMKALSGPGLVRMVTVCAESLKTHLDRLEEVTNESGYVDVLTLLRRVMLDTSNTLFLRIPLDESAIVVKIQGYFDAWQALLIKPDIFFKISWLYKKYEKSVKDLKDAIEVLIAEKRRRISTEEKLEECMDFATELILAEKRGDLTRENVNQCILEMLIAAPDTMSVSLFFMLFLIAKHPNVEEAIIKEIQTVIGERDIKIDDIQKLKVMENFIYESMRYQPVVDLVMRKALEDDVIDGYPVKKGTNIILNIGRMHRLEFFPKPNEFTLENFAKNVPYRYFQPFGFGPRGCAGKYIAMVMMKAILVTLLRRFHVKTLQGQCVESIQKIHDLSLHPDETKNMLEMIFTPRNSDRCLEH
# [4] = target: Aryl hydrocarbon receptor (Homo sapiens) (UniProt P35869); assay: qHTS assay to identify small molecule that activate the aryl hydrocarbon receptor (AhR) signaling pathway (AID 743085);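 also: HG2L7.5c1 human HepG2 liver cells with stably integrated DRE-driven firefly reporter; series mostly up to about 70 µM; nearly all actives have a fitted effect of over 15% in size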
# Sequence of Aryl hydrocarbon receptor (Homo sapiens) (P35869 whole entry, looked up): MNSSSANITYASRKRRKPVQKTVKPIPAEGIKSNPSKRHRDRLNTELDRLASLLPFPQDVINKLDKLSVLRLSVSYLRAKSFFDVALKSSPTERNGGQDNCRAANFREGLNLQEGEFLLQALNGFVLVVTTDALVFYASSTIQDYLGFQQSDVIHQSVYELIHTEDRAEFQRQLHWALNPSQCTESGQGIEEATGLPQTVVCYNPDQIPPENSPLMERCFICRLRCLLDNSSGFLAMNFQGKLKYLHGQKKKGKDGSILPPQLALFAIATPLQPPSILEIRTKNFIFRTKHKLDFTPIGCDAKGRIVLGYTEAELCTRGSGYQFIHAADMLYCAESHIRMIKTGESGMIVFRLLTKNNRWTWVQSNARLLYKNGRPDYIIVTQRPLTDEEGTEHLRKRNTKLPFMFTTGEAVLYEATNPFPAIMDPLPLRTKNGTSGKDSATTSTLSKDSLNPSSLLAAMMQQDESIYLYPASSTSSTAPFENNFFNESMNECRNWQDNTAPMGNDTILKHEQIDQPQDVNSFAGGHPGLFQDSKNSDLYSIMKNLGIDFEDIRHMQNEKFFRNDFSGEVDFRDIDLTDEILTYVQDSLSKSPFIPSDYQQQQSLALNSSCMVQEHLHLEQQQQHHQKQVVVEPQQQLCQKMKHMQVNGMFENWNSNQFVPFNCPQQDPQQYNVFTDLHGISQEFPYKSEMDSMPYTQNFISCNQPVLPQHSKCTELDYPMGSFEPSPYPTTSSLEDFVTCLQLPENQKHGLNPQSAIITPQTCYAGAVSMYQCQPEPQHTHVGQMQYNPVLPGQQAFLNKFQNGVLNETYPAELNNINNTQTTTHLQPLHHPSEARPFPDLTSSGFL
# Procedure, shortened: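 HepG2 cells (HG2L7.5c1) stably carrying a firefly luciferase reporter driven by 20 dioxin responsive elements were exposed to compound for 24 h at 37C after a 5 h settling period; luminescence rise (ONE-Glo) indicated activation.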
# [5] = qHTS assay for small molecule agonists of the p53 signaling pathway (AID 651631; calls by dose curve; also: nearly all actives have a fitted effect of over 15% in size)
# Procedure, shortened: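 HCT-116 cells carrying a stable p53 response element–beta-lactamase reporter were plated, rested 5 h at 37 °C, then exposed to compound in DMSO for 16 h at 37 °C; reporter activity was read as FRET substrate fluorescence after 2 h at room temperature.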
# [6] = qHTS assay for small molecules that induce genotoxicity in human embryonic kidney cells expressing luciferase-tagged ATAD5 (AID 651632); also: nearly all actives have a fitted effect of over 15% in size
# Procedure, shortened: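 ATAD5-luc HEK293T, 2,000 cells/well; cpd or DMSO pin-transferred; 16 hr, 37C/5% CO2; Amplite 30 min RT; luminescence.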
# [7] = qHTS assay for small molecules that induce genotoxicity in human embryonic kidney cells expressing luciferase-tagged ATAD5 - cell viability (AID 651634; calls by dose curve; also: nearly all actives have a fitted effect of over 25% in size)
# Procedure, shortened: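 Fluorescence from CellTiter-Fluor, reporting protease activity within live cells, served as the viability read-out. HEK293T cells carrying luciferase-tagged ATAD5 had been treated with compound for 15.5 hr at 37C.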
# [8] = qHTS assay for small molecule disruptors of the mitochondrial membrane potential - cell viability (AID 720634; calls by dose curve;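 also: human HepG2 liver cancer cells; series mostly up to about 83 µM; nearly all actives have a fitted effect of over 20% in size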)
# Procedure, shortened: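 Cells: HepG2, 2,000/well, attached overnight. Compound 1 hr, 37 C/5% CO2. +m-MPI dye, +CellTiter-Glo 30 min RT. Readout: luminescence (ATP).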
# [9] = qHTS assay to test for compound auto fluorescence at 590 nm (red) in HepG2 cells (AID 720674)
# Procedure, shortened: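 Seeding: 2,000 HepG2 cells/well, MEM/10% FBS, overnight 37 C. Dosing: compound vs DMSO. Incubation: 1 hr, 37 C, 5% CO2. Read: fluorescence 540 ex/590 em, Rose Bengal sodium as red reference.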
# [10] = qHTS assay to test for compound auto fluorescence at 535 nm (green) in HepG2 cells (AID 720675)
# [11] = qHTS assay to test for compound auto fluorescence at 460 nm (blue) in HEK293 cells (AID 720678)
# Procedure, shortened: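 Blue-channel (Ex/Em 405/460 nm) intensity measured in HEK293 cultures after overnight compound exposure at 37C; signal expressed relative to triamterene. Cells plated 2,000 per well in 10% dialyzed FBS medium and allowed 4-5 hr to attach.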
# [12] = qHTS assay to test for compound auto fluorescence at 590 nm (red) in HEK293 cells (AID 720679)
# Procedure, shortened: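 Red-channel autofluorescence (Ex/Em 540/590 nm; Rose Bengal sodium reference) was measured after overnight 37C, 5% CO2 exposure of attached HEK293 cells, 2,000 per well in medium with 10% dialyzed FBS.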
# [13] = qHTS assay to test for compound auto fluorescence at 535 nm (green) in HEK293 cells (AID 720680)
# [14] = qHTS assay to test for compound auto fluorescence at 460 nm (blue) in HEK293 cell free culture (AID 720681)
# Procedure, shortened: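 Compounds were added to cell-free DMEM with 10% FBS and fluorescence read directly. The blue channel used 405 nm excitation and 460 nm emission, with triamterene as the reference fluorophore.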
# [15] = qHTS assay to test for compound auto fluorescence at 535 nm (green) in HEK293 cell free culture (AID 720682)
# Procedure, shortened: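 Read-out: 485/535 nm fluorescence intensity, calibrated against fluorescein. Medium only (DMEM + 10% FBS, no cells); test compound or DMSO vehicle added by pintool before plate reading.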
# [16] = qHTS assay to test for compound auto fluorescence at 590 nm (red) in HEK293 cell free culture (AID 720683)
# Procedure, shortened: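 Cell-free wells of DMEM with 10% FBS received compound, and intrinsic fluorescence was read at excitation/emission 540/590 nm. Values expressed as equivalence to Rose Bengal sodium.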
# [17] = qHTS assay to test for compound auto fluorescence at 590 nm (red) in HepG2 cell free culture (AID 720684)
# Procedure, shortened: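 Compounds are added to culture medium (MEM, 10% FBS) lacking cells, then fluorescence is read at excitation 540 nm, emission 590 nm, with Rose Bengal sodium as the equivalency standard.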
# [18] = qHTS assay to test for compound auto fluorescence at 460 nm (blue) in HepG2 cell free culture (AID 720685)
# Procedure, shortened: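 Compound (23 nL) or DMSO pinned into cell-free MEM with 10% FBS; blue fluorescence read at 405/460 nm excitation/emission, expressed as auto-fluorescence equivalency to triamterene.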
# [19] = qHTS assay to test for compound auto fluorescence at 535 nm (green) in HepG2 cell free culture (AID 720686)
# [20] = qHTS assay to test for compound auto fluorescence at 460 nm (blue) in HepG2 cells (AID 720687)
# Procedure, shortened: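 HepG2 cells in MEM with 10% FBS, attached overnight at 37 C, were exposed to compound or DMSO for 1 hr at 37 C, 5% CO2. Blue fluorescence was read at 405/460 nm, with triamterene as reference fluorophore.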
# [21] = qHTS assay to identify small molecule antagonists of the glucocorticoid receptor (GR) signaling pathway - cell viability counter screen (AID 720693); also: nearly all actives have a fitted effect of over 55% in size
# [22] = qHTS assay for identifying genotoxic compounds that show differential cytotoxicity against isogenic chicken DT40 cell lines with known DNA damage response pathways - Rev3 mutant cell line (AID 743014); also: nearly all actives have a fitted effect of over 55% in size; also: potency is read from the fitted curve at half-maximal effect
# [23] = qHTS assay for identifying genotoxic compounds that show differential cytotoxicity against isogenic chicken DT40 cell lines with known DNA damage response pathways - Rad54/Ku70 mutant cell line (AID 743015); also: nearly all actives have a fitted effect of over 60% in size; also: potency is read from the fitted curve at half-maximal effect
# [24] = qHTS assay to identify small molecule antagonists of the androgen receptor (AR) signaling pathway - cell viability counter screen (AID 743033; also: nearly all actives have a fitted effect of over 45% in size)
# [25] = qHTS assay to identify small molecule antagonists of the androgen receptor (AR) signaling pathway using the MDA cell line - cell viability counter screen (AID 743041; also: nearly all actives have a fitted effect of over 45% in size)
# Procedure, shortened: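 Same-well cytotoxicity was assessed by CellTiter-Fluor in MDA-kb2 AR-luc cells after 16 h of compound treatment under R1881 agonism.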
# [26] = qHTS assay to identify small molecule antagonists of the thyroid receptor (TR) signaling pathway - cell viability counter screen (AID 743064); also: nearly all actives have a fitted effect of over 50% in size; also: potency is read from the fitted curve at half-maximal effect
# Procedure, shortened: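 GH3.TRE-Luc rat pituitary cells carrying a TRE-luciferase reporter were treated with compound plus 1 nM T3 (final) for 23.5 h at 37 °C. Viability was then read in the same wells by CellTiter-Fluor fluorescence after a further 30 min.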
# [27] = qHTS assay to identify small molecule antagonists of the thyroid receptor (TR) signaling pathway (AID 743065); also: nearly all actives have a fitted effect of over 55% in size; also: potency is read from the fitted curve at half-maximal effect
# Procedure, shortened: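 GH3.TRE-Luc rat pituitary cells (two TREs driving luciferase) were dosed with compound, then stimulated with 1 nM T3 (final) for 23.5 h at 37 C. ONE-Glo luminescence was the read-out, with CellTiter-Fluor fluorescence as the cytotoxicity counter-screen.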
# [28] = system: thyroid hormone receptor (rat, GH3 cells); assay: qHTS assay to identify small molecule agonists of the thyroid receptor (TR) signaling pathway (AID 743066; calls by dose curve)
# [29] = target: Estrogen receptor (Homo sapiens) (UniProt P03372); assay: qHTS assay to identify small molecule antagonists of the estrogen receptor alpha (ER-alpha) signaling pathway (AID 743069; active = well fitted curve in the direction sought with a large enough effect in the signal ratio in the repeat runs, not every such curve was filed as active; the % refers to the signal ratio)
# Sequence of Estrogen receptor (Homo sapiens) (P03372 whole entry, looked up): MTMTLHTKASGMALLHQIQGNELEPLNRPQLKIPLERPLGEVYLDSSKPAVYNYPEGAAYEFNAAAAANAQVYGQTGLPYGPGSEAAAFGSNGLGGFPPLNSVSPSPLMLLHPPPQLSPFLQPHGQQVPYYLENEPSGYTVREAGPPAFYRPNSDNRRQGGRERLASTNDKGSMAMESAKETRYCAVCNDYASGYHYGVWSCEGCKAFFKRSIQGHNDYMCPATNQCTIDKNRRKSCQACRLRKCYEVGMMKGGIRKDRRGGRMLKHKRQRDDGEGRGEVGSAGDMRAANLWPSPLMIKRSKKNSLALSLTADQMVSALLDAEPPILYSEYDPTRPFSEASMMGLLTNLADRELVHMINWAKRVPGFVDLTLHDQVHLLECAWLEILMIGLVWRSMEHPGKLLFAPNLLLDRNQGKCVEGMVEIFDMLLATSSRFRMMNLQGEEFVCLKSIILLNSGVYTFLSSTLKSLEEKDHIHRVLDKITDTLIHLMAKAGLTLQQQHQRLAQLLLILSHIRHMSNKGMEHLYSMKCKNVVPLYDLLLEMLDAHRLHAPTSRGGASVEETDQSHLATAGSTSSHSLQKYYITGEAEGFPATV
# Procedure, shortened: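 Reporter cells (ER-alpha-bla, HEK293 background) are conditioned overnight in stripped-serum medium (2% charcoal-stripped FBS). Compound and 17beta-estradiol exposure runs 18 hr at 37C, 5% CO2.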
# [30] = target: Estrogen receptor (Homo sapiens) (UniProt P03372); assay: qHTS assay to identify small molecule agonists of the estrogen receptor alpha (ER-alpha) signaling pathway (AID 743075; calls by dose curve;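 also: HEK293 GripTite cells with ER-alpha and UAS-driven beta-lactamase reporter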)
# [31] = target: Estrogen receptor (Homo sapiens) (UniProt P03372); assay: qHTS assay to identify small molecule agonists of the estrogen receptor alpha (ER-alpha) signaling pathway using the BG1 cell line (AID 743079); also: nearly all actives have a fitted effect of over 20% in size
# [32] = qHTS assay to identify small molecule antagonists of the estrogen receptor alpha (ER-alpha) signaling pathway using the BG1 cell line (AID 743080; calls by dose curve;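 also: BG1 cells stimulated with 17beta-estradiol alongside compound; series mostly up to about 70 µM; nearly all actives have a fitted effect of over 25% in size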)
# Procedure, shortened: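 Luciferase inhibition measured with ONE-Glo after 30 min at RT in BG1Luc4E2 cells given test compounds and 17beta-estradiol for 21.5 h at 37 C; CellTiter-Fluor viability read in the same wells beforehand.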
# [33] = qHTS assay to identify aromatase inhibitors - cell viability counter screen (AID 743084)
# [34] = qHTS assay to identify small molecule that activate the aryl hydrocarbon receptor (AhR) signaling pathway - cell viability counter screen (AID 743086);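 also: HepG2 liver cells carrying the AhR DRE luciferase reporter; series mostly up to about 70 µM; nearly all actives have a fitted effect of over 45% in size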
# Procedure, shortened: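 HepG2-AhR-luc (HG2L7.5c1) cells, 4000/well, treated 24 h at 37 C with compound; viability measured as CellTiter-Fluor fluorescence after 30 min in the same wells as the luciferase read.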
# [35] = qHTS assay to identify small molecule antagonists of the estrogen receptor alpha (ER-alpha) signaling pathway using the BG1 cell line - cell viability counter screen (AID 743081);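 also: compound given together with 17beta-estradiol as the ER stimulus; series mostly up to about 70 µM; nearly all actives have a fitted effect of over 45% in size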
smiles,measurement,setting,value
CN1C2CCC1CC(OC(c1ccccc1)c1ccc(Cl)cc1)C2 (stereo not drawn),outcome,[1],inactive
Cc1cc(=O)oc2cc(N(C)C)ccc12,Potency,[2],inactive
CCOc1ccc(Cc2nccc3cc(OCC)c(OCC)cc23)cc1OCC,Potency,[3],15.5 µM (active)
same,Potency,[2],inactive
CCCCCCCCCCC[C@@H](C[C@@H]1OC(=O)[C@H]1CCCCCC)OC(=O)[C@H](CC(C)C)NC=O,Potency,[2],inactive
COc1cc2nc(N3CCN(C(=O)C4CCCO4)CC3)nc(N)c2cc1OC (stereo not drawn),Potency,[3],12.3 µM (active)
same,Potency,[2],inactive
COc1cc2c(N3CCN(C(=O)Nc4ccc(OC(C)C)cc4)CC3)ncnc2cc1OCCCN1CCCCC1,Potency,[2],inactive
N=C1N=C(N)c2cc3ccccc3cc21,Potency,[2],inactive
O=[N+]([O-])O[C@@H]1CO[C@H]2[C@@H]1OC[C@@H]2O,Potency,Aromatase (Homo sapiens),inactive
same,outcome,[4],inactive
C=CC(=O)OCCN(CC)CC,Potency,[2],inactive
COc1cccc(-c2ccc(/C=C\CN3CCCCCC3)cc2Cl)c1,Potency,[3],31.6 µM (active)
same,Potency,[2],inactive
Clc1ccc([C@@H]2C[C@H]3CC[C@@H]2N3)cn1,Potency,[5],inactive
same,outcome,[6],inactive
same,Potency,[7],inactive
same,outcome,[8],inactive
same,outcome,[9],inactive
same,outcome,[10],inactive
same,outcome,[11],inactive
same,outcome,[12],inactive
same,outcome,[13],inactive
same,outcome,[14],inactive
same,outcome,[15],inactive
same,outcome,[16],inactive
same,outcome,[17],inactive
same,outcome,[18],inactive
same,outcome,[19],inactive
same,outcome,[20],inactive
same,Potency,[21],inactive
same,Potency,[22],inactive
same,Potency,[23],inactive
same,Potency,[24],inactive
same,outcome,[25],inactive
same,Potency,[26],inactive
same,Potency,[27],inactive
same,outcome,[28],inactive
same,outcome,[29],inactive
same,Potency,[30],inactive
same,Potency,[31],inactive
same,outcome,[32],inactive
same,Potency,Aromatase (Homo sapiens),inactive
same,outcome,[33],inactive
same,outcome,[4],inactive
same,Potency,[34],inactive
same,outcome,[1],inactive
O=C(O)c1ccccc1[O-].O=C(O)c1ccccc1[O-].[Zn+2],Potency,[7],inactive
same,outcome,[15],inactive
same,Potency,[21],inactive
same,Potency,[22],inactive
same,Potency,[23],inactive
same,Potency,[24],inactive
same,outcome,[25],inactive
same,Potency,[26],inactive
same,outcome,[28],inactive
same,Potency,[35],inactive
same,Potency,[34],inactive
CCN(CC)CCNC(=O)c1cc(Br)c(N)cc1OC,Potency,[2],inactive
CCC(=O)O[C@](Cc1ccccc1)(c1ccccc1)[C@H](C)CN(C)C,Potency,[5],inactive
same,outcome,[6],inactive
same,Potency,[7],inactive
same,outcome,[8],inactive
same,outcome,[9],inactive
same,outcome,[10],inactive
same,outcome,[11],inactive
same,outcome,[12],inactive
same,outcome,[13],inactive
same,outcome,[14],inactive
same,outcome,[15],inactive
same,outcome,[16],inactive
same,outcome,[17],inactive
same,outcome,[18],inactive
same,outcome,[19],inactive
same,outcome,[20],inactive
same,Potency,[21],inactive
same,Potency,[22],60.3 µM (active)
same,Potency,[23],67.6 µM (active)
same,Potency,[24],inactive
same,outcome,[25],inactive
same,Potency,[26],26.9 µM (active)
same,Potency,[27],53.7 µM (active)
same,outcome,[28],inactive
same,Potency,[35],inactive
Nc1ncnc2c1ncn2CCOCP(=O)(O)O,Potency,[5],inactive
same,Potency,Aromatase (Homo sapiens),inactive
Cc1ccc2c(c1)OCC(=O)CO2,Potency,[2],inactive
COc1ccc2cc(S(=O)(=O)N[C@H](CC(=O)N[C@H](Cc3ccc(CN4[C@H](C)CCC[C@@H]4C)cc3)C(=O)N(C)C(C)C)c3ccc4c(c3)OCO4)ccc2c1,Potency,[2],inactive
